Holding throughout (design): species or system human, MV4-11 + K-562 + COLO205 + SK-N-BE2 + OVCAR-8
For one assay, the system named is ADRBK1. The note with it: read-out: apparent Kd, n = 1.
The next assay relates to AKT1. The following applies: read-out: apparent Kd; compound concentrations: 100 nM and 1000 nM (sheet 'Samples'), CATDS: 9.2646573747736397E-2; n = 1.
A further assay relates to AKT2. The note with it: read-out: apparent Kd, n = 1.
The subject of another assay is AKT3. The note with it: read-out: apparent Kd; compound concentrations: 100 nM and 1000 nM (sheet 'Samples'), CATDS: 9.8238280231453798E-2; n = 1.
For a further assay, the system named is MAP2K1. The following applies: read-out: apparent Kd; compound concentrations: 100 nM and 1000 nM (sheet 'Samples'), CATDS: 9.2730141301733807E-2; n = 1.
The next assay relates to MAP2K2. The following applies: read-out: apparent Kd; compound concentrations: 100 nM and 1000 nM (sheet 'Samples'), CATDS: 9.7397505320664393E-2; n = 1.
A further assay relates to MAP4K3. The note with it: read-out: apparent Kd; compound concentrations: 100 nM and 1000 nM (sheet 'Samples'), CATDS: 0.10467989294056; n = 1.
Another assay relates to NQO1. The note with it: read-out: apparent Kd; compound concentrations: 100 nM and 1000 nM (sheet 'Samples'), CATDS: 0.121643058614981; n = 1.
A further assay deals with RIOK2. The note with it: read-out: apparent Kd; compound concentrations: 100 nM and 1000 nM (sheet 'Samples'), CATDS: 0.103588865131405; n = 1.
For the next assay, the system named is TP53RK. The following applies: read-out: apparent Kd; compound concentrations: 100 nM and 1000 nM (sheet 'Samples'), CATDS: 8.4192999566122695E-2; n = 1.
The subject of the next assay is AURKB. The following applies: read-out: apparent Kd; compound concentrations: 100 nM and 1000 nM (sheet 'Samples'), CATDS: 4.53976270719329E-2; n = 1.
A further assay has as its system CDC42BPA. The following applies: read-out: apparent Kd; compound concentrations: 100 nM and 1000 nM (sheet 'Samples'), CATDS: 4.6703340399090902E-2; n = 1.
In another assay the test system is CDC42BPB. The note with it: read-out: apparent Kd; compound concentrations: 100 nM and 1000 nM (sheet 'Samples'), CATDS: 8.1718607262500007E-2; n = 1.
In a further assay the test system is CDC42BPG. The following applies: read-out: apparent Kd; compound concentrations: 100 nM and 1000 nM (sheet 'Samples'), CATDS: 0.122976821527932; n = 1.
A further assay deals with MELK. The following applies: read-out: apparent Kd; compound concentrations: 100 nM and 1000 nM (sheet 'Samples'), CATDS: 4.0337872556692203E-2; n = 1.
The subject of a further assay is PKN1. The note with it: read-out: apparent Kd; compound concentrations: 100 nM and 1000 nM (sheet 'Samples'), CATDS: 5.5828153237378199E-2; n = 1.
The subject of a further assay is PRKACA. The note with it: read-out: apparent Kd; compound concentrations: 100 nM and 1000 nM (sheet 'Samples'), CATDS: 0.15364930572584601; n = 1.
A further assay has as its system PRKACB. The note with it: read-out: apparent Kd; compound concentrations: 100 nM and 1000 nM (sheet 'Samples'), CATDS: 8.6308392593060404E-2; n = 1.
A further assay has as its system PRKG1. The note with it: read-out: apparent Kd; compound concentrations: 100 nM and 1000 nM (sheet 'Samples'), CATDS: 0.45709294819491503; n = 1.
The next assay has as its system PRKX;PRKY. The following applies: read-out: apparent Kd; compound concentrations: 100 nM and 1000 nM (sheet 'Samples'), CATDS: 6.11631694313804E-2; n = 1.
The test system of a further assay is ROCK1. The note with it: read-out: apparent Kd; compound concentrations: 100 nM and 1000 nM (sheet 'Samples'), CATDS: 0.130780563846252; n = 1.
The subject of the next assay is ROCK2. The following applies: read-out: apparent Kd; compound concentrations: 100 nM and 1000 nM (sheet 'Samples'), CATDS: 0.120469396164387; n = 1.
The test system of the next assay is RPS6KA5. The following applies: read-out: apparent Kd; compound concentrations: 100 nM and 1000 nM (sheet 'Samples'), CATDS: 4.3322192000587102E-2; n = 1.
Another assay deals with RPS6KB1. The following applies: read-out: apparent Kd; compound concentrations: 100 nM and 1000 nM (sheet 'Samples'), CATDS: 4.8981649950923703E-2; n = 1.
The next assay has as its system EIF2AK1. The note with it: read-out: apparent Kd; compound concentrations:100 nM and 1000 nM (sheet 'Samples'); n = 1.
The next assay deals with GSK3A. The following applies: read-out: apparent Kd; compound concentrations:100 nM and 1000 nM (sheet 'Samples'); n = 1.
The test system of a further assay is GSK3B. The note with it: read-out: apparent Kd; compound concentrations:100 nM and 1000 nM (sheet 'Samples'); n = 1.
In another assay the test system is PIM2. The following applies: read-out: apparent Kd; compound concentrations:100 nM and 1000 nM (sheet 'Samples'); n = 1.
The subject of another assay is PRKAG1. The note with it: read-out: apparent Kd; compound concentrations:100 nM and 1000 nM (sheet 'Samples'); n = 1.
The next assay concerns TAOK1. The note with it: read-out: apparent Kd; compound concentrations:100 nM and 1000 nM (sheet 'Samples'); n = 1.
[1] abbreviates: compound concentrations:100 nM and 1000 nM (sheet 'Samples').

Structures are written as SMILES. Like-named read-outs stand apart in the source and are kept apart here.

Regarding `N#Cc1c(NC(=O)c2cccc3ccccc23)sc2c1CCCC2` [GW620972X], the potency estimated from few doses is 1570 nM in the assay on ADRBK1 (compound concentrations: 100 nM and 1000 nM (sheet 'Samples'), CATDS: 9.9298321917506205E-2); 1820 nM with AKT1; 1170 nM in the assay on AKT2 (compound concentrations: 100 nM and 1000 nM (sheet 'Samples'), CATDS: 0.116273813691737); 1610 nM in the assay with AKT3; 1820 nM in the assay with MAP2K1; 1640 nM in the assay with MAP2K2. Besides, the potency estimated from few doses with MAP4K3 was 1420 nM; with NQO1, 1080 nM; with RIOK2 it was 1440 nM; in the assay on TP53RK it was 2270 nM.

In the case of `O=C(Nc1ccc2c(c1)OCO2)NC1CCN(c2ccnc(NCc3ccc(F)cc3)n2)CC1` [GSK1379859A], the potency estimated from few doses in the assay on ADRBK1 (compound concentrations: 100 nM and 1000 nM (sheet 'Samples'), CATDS: 1) is 2160 nM.

Turning to `CCNCC(Cc1ccccc1)NC(=O)c1cc(Br)c(-c2ccnc3[nH]ccc23)s1.CCNCC(Cc1ccccc1)NC(=O)c1cc(Br)c(-c2ccnc3[nH]ccc23)s1.Cl.Cl` (stereo not shown) [GSK1383280A], the potency estimated from few doses with ADRBK1 (compound concentrations: 100 nM and 1000 nM (sheet 'Samples'), CATDS: 4.4620595418211097E-2) was 971 nM; in the assay with AURKB, 888 nM; in the assay with CDC42BPA, 771 nM; with CDC42BPB, 103 nM; in the assay with CDC42BPG it was 38.1 nM; in the assay on MELK, 1780 nM. Also, the potency estimated from few doses is 359 nM with PKN1; 24.4 nM with PRKACA; 88.6 nM with PRKACB; 4.21 nM with PRKG1; 256 nM in the assay with PRKX;PRKY; 33.5 nM in the assay with ROCK1. For the same compound, the potency estimated from few doses in the assay with ROCK2 was 39.8 nM; in the assay on RPS6KA5, 1140 nM; in the assay on RPS6KB1, 617 nM.

Consider `O=C(Nc1n[nH]c2nc(-c3ccc(O)cc3)c(Br)cc12)C1CC1` [SB-725317], for which the potency estimated from few doses is 1950 nM with ADRBK1 (setting [1]); 2420 nM in the assay with AKT2 (setting [1]); 517 nM in the assay with EIF2AK1; 12.9 nM in the assay with GSK3A; 43.1 nM with GSK3B; 768 nM in the assay with PIM2. Moreover, the potency estimated from few doses with PRKAG1 was 1610 nM; in the assay with TAOK1, 1840 nM.
